The results in this text go back to PubChem BioAssay (NCATS).

Inconclusive results are not listed. Values without a mark were called inactive. Activity calls are given as the source filed them. The call rests on the fitted dose curve; in most records, active means well fitted inhibition curve with a large enough effect; inconclusive means small, poorly fitted or top-dose-only effect; inactive means flat fitted curve, though single readings scatter.
On the % scale 0 is the no-effect control and ±100 the full control effect.

This test is described as follows: P-glycoprotein substrates identified in KB-8-5-11 adenocarcinoma cell line, qHTS therapeutic library screen (AID 1346987). Further: nearly all actives have a fitted effect of over 65% in size. Conditions: KB-8-5-11 (P-gp overexpressing) viability, CellTiter-Glo, 72 h; series mostly up to 44.5 µM; activity change, negative = cytotoxicity: at the top concentration. In a few lines: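 Compounds are pinned in dose-response onto KB-8-5-11 cells (500 cells/well, colchicine-free medium) and left 72 h at 37 degree C. CellTiter-Glo luminescence then yields AC50 values.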
Take `CC(=O)O[C@H]1[C@H](C)[C@@H](O)[C@H]2[C@@H]1C=C(C(=O)O)[C@H]1C[C@@H]3[C@H]([C@H]21)[C@H]1C(=O)O[C@@H]2CC[C@@]3(C)O[C@]1(O)[C@@H]2C`: the “activity change, negative = cytotoxicity” value was 8.35% [at 17.3 µM].

Take `CC(=O)N(O)CCCCCN1C(=O)CCC1=O`: the “activity change, negative = cytotoxicity” value was 3.18%.

As to `COc1cc(C)c(C(=O)O[C@H]2[C@@H](O)[C@H](n3ccc(=O)[nH]c3=O)O[C@@H]2CO)c(OC)c1`, the “activity change, negative = cytotoxicity” value is 7.34% [at 17.3 µM].

Take `C[C@@]12C[C@]3(O)O[C@H](O1)[C@]1(COC(=O)c4ccccc4)[C@H]3C[C@@]12O[C@@H]1O[C@H](COC(=O)c2ccccc2)[C@@H](O)[C@H](O)[C@H]1O`: the “outcome” value is “inactive [at 17.3 µM]”.

`CC1=CC(=O)C2C(C)(C)CCCC2(C)C12CCC1(COC(=O)C1)O2` (stereo not drawn): the “activity change, negative = cytotoxicity” value is 2.44%.

`C=CC(C)(O)CO[C@@H]1O[C@H](CO)[C@@H](O)[C@H](O)[C@H]1O` (stereo partly drawn): the “activity change, negative = cytotoxicity” value was 6.43%.

For the compound `COc1cc(C2Oc3c(OC)cc(/C=C/C(=O)OC[C@H]4O[C@@H](OC(C)(C)C(=O)O)[C@H](O)[C@@H](O)[C@@H]4O)cc3C2CO)ccc1O` (stereo partly drawn), the “activity change, negative = cytotoxicity” value was 5.69% [at 17.3 µM].

`COc1cc2c(cc1OC)CN(C(=O)[C@@H](NCc1ccncc1)C(C)(C)C)CC2`: the “activity change, negative = cytotoxicity” value was 0.391%.

As for `CC1CCC2C(C)(C)C(O)CCC2(C)C12Cc1c(O)cc3c(c1O2)CN(C(CCC(N)=O)C(=O)O)C3=O` (stereo not drawn), the “outcome” value was “inactive [at 17.3 µM]”.

For the compound `C/C(=C/CCC(CO)C1CCC2(C)C3CCC4C(C)(C)C(OC5OC(CO)C(O)C(O)C5O)CC(O)C45CC35CCC12C)COC1OC(CO)C(O)C(O)C1O` (stereo not drawn), the “outcome” value was “inactive [at 17.3 µM]”.

For `COc1cc2c(cc1O)C1(OC)Cc3ccc4c(c3C1N(C)CC2)OCO4` (stereo not drawn), the “activity change, negative = cytotoxicity” value was 4.82%.

As to `CC(=O)N[C@H]1CCN(c2ccc(C3=NOC(CN[S+](=O)([O-])C(C)C)C3)cc2F)C1` (stereo partly drawn), the compound was classed as inactive.

As to `C=C1CC23CCC4[C@@](C)(CCC[C@@]4(C)C(=O)O)C2CCC1C3` (stereo partly drawn), the “activity change, negative = cytotoxicity” value is 1.4%.

As to `C[C@@H]1C(=O)O[C@H]2CC34[C@H]5C[C@@H](C(C)(C)C)C36[C@@H](OC(=O)[C@@H]6O)O[C@@]4(C(=O)O5)[C@]21O` (stereo partly drawn), the “outcome” value is “inactive [at 17.3 µM]”.

With `COC1CC(=O)C23C(=O)NC(CC(C)C)C2C(C)C(C)=CC3/C=C(\C)CCC1O` (stereo not drawn), the “activity change, negative = cytotoxicity” value was 6.49% [at 17.3 µM].

Regarding `NC(Cc1c[nH]c2ccccc12)C(=O)NC(CCC(=O)O)C(=O)O` (stereo not drawn), the compound was called inactive.

As for `CCOC(=O)Nc1nc2ccccc2[nH]1`, the “activity change, negative = cytotoxicity” value is 0.805%.

Consider `CCC(CC)n1ccc2c(C(=O)NCc3c(C)cc(C)[nH]c3=O)cc(C#N)cc21`, for which the “activity change, negative = cytotoxicity” value was -10.5%.

For `C/C1=C\C[C@H](O[C@@H]2O[C@H](CO)[C@@H](O)[C@H](O)[C@H]2O)/C(C)=C/[C@H]2OC(=O)[C@H](C)[C@@H]2CC1`, the “activity change, negative = cytotoxicity” value was 9.61% [at 17.3 µM].

For the compound `CC(C)(O)C1=CCC23COC(C2)C(O)(C(=O)O)CCC13` (stereo not drawn), the compound was classed as inactive.

With `C=C1CCC2C(C)(CO[C@@H]3O[C@H](CO)[C@@H](O)[C@H](O)[C@H]3O)C(O)CCC2(C)C1C(=O)CC1=CCOC1=O` (stereo partly drawn), the “activity change, negative = cytotoxicity” value was 8.63% [at 17.3 µM].

For `CC1(C)CCC(C)(C)c2cc3c(cc21)Sc1ccccc1N=C3c1ccc(C(=O)O)cc1`, the “activity change, negative = cytotoxicity” value is -19.3%.

Turning to `CC(C)CC(=O)OC[C@H]1O[C@@](COC(=O)CC(C)C)(O[C@H]2O[C@H](CO)[C@@H](O)[C@H](O)[C@H]2OC(=O)CC(C)C)[C@@H](OC(=O)CC(C)C)[C@@H]1O`, the “outcome” value was “inactive [at 17.3 µM]”.

With `CC(C)C1=CC2=CCC3[C@](C)(CCC[C@@]3(C)C(=O)O)C2CC1=O` (stereo partly drawn), the compound was classed as inactive.

Consider `CC(=O)c1c(C)cc(O[C@@H]2O[C@H](CO)[C@@H](O)[C@H](O)[C@H]2O)cc1O`, for which the compound was called inactive.

Turning to `COc1ccc([C@H]2Cc3cccc(O)c3C(=O)O2)cc1`, the “activity change, negative = cytotoxicity” value was -3.39%.

With `CC(O)(CC(=O)O)CC(=O)O[C@@H]1[C@@H](O)[C@H](OCCc2ccccc2)O[C@H](CO)[C@H]1O` (stereo partly drawn), the “activity change, negative = cytotoxicity” value is 0.385% [at 17.3 µM].

For `O=C1[C@H](O[C@@H]2O[C@H](CO)[C@@H](O)[C@H](O)[C@H]2O)Oc2ccccc2N1O`, the compound was called inactive.

As to `CCOC(=O)[C@H](CCc1ccccc1)N[C@@H](C)C(=O)N1C2CCCCC2C[C@H]1C(=O)O` (stereo partly drawn), the compound was classed as inactive.

Consider `N#CCc1ccc(O)cc1O[C@@H]1O[C@H](CO)[C@@H](O)[C@H](O)[C@H]1O`, for which the “activity change, negative = cytotoxicity” value was 4.3%.

`COC(=O)c1ccc(O[C@@H]2O[C@H](CO)[C@@H](O)[C@H](O)[C@H]2O)c(OC)c1`: the outcome was inactive.

As to `CC1(C)CCCC2(C)C3=C(C(=O)OC3O)C(O)CC12` (stereo not drawn), the result was inactive.

As for `CC(C)(O)c1ccc2c(c1)C(=O)CC1[C@](C)(CO)CCC[C@]21C` (stereo partly drawn), the “activity change, negative = cytotoxicity” value is 3.32%.
